Hit rate of the full screen: of about 65,000 compounds, about 1,200 (1.8%) were called active. No stated cut-off is given here; in the data, active means inhibition above about 50%; inactive means the rest. This excerpt belongs to a sample that is enriched for actives.
These compounds were tested against Gag-Pol polyprotein (Human immunodeficiency virus type 1 group M subtype B (isolate HXB2)) (UniProt P04585) (assay: HIV-1 RT RNase H inhibitors, primary screen, biochemical, fluorescence (AID 565)). Conditions: RT-RNase H RNA/DNA duplex cleavage, at 10 µM, active compounds read high.
With `CCOc1ccc(N(CC(=O)OC)S(=O)(=O)c2c(C)noc2C)cc1` the inhibition was -2.65% (inactive).
With `Cc1ccnc(N2CCC(C(=O)NC3CCCCCC3)CC2)n1` the inhibition was -5.09% (inactive).
With `CCn1c(=N)c(S(=O)(=O)c2ccc(F)cc2)cc2c(=O)n3ccccc3nc21` the inhibition was 2.52% (inactive).
With `Cc1cccc(-n2c(N)cc(=O)nc2SC(C)C(=O)NC2CCCCC2)c1` (stereo not drawn) the inhibition was -4.66% (inactive).
For `Cc1cc(C)nc(SCc2nnc(SCC(=O)Nc3ncc(C)s3)n2Cc2ccco2)n1`, the inhibition was -40.5% (inactive).
For `Cn1c(=O)[nH]c(=O)c2c1nc(Br)n2CCCCSc1nc2ccccc2o1`, the inhibition was 19.8% (inactive).
`COc1ccc(NC(=O)c2ccc(OC)cc2)cc1` was tested, and the inhibition was 2.87% (inactive).
`COC(=O)c1ccc(OC(=O)c2nn(C)cc2Cl)c(OC)c1` was tested, and the inhibition was -6.66% (inactive).
`CCN(CC)S(=O)(=O)c1ccc2nc(CSc3nnnn3-c3ccc(O)cc3)[nH]c2c1` was tested, and the inhibition was 10.6% (inactive).
For `CC1CCCN(C(=O)Cn2c(=O)oc3ccccc32)C1` (stereo not drawn), the inhibition was 7.78% (inactive).
With `Nc1ccc(-c2nnc(-c3ccc(-c4ccccc4)cc3)o2)cc1` the inhibition was 80.5% (active).
For `NC(=O)C1CCN(C2OC(=O)c3ccccc32)CC1` (stereo not drawn), the inhibition was 2.61% (inactive).
In the case of `c1ccc(CSc2nnc(-c3ccco3)n2Cc2ccccc2)cc1`, the inhibition is reported as -24.3% (inactive).
In the case of `Cc1cccc(NC(=O)COc2ccc(Br)cc2C)n1`, the inhibition is reported as -9.39% (inactive).
In the case of `CN1CCN(C(=O)C2C3C=CC(C3)C2C(=O)O)CC1` (stereo not drawn), the inhibition is reported as 0.5% (inactive).
`CCOC(=O)C(C(=O)OCC)C(C#N)c1ccccc1` (stereo not drawn) was tested, and the inhibition was -13.1% (inactive).
With `O=C(CCn1c(=S)[nH]c2ccccc2c1=O)NCCCN1CCCC1=O` the inhibition was -8.03% (inactive).
`C[C@H](NC(=O)OC(C)(C)C)c1nnc(SCC(N)=O)o1` was tested, and the inhibition was -8.59% (inactive).
For `Cc1nc(C)c(C(=O)Nc2ccc(C)c(F)c2)o1`, the inhibition was 31.9% (inactive).
`COC(=O)c1ccc2c(=O)n(CC3CCCO3)c(=S)[nH]c2c1` (stereo not drawn) was tested, and the inhibition was 0.2% (inactive).
In the case of `CCOC(=O)CNC(=O)c1nn(-c2cccc(OC)c2)c(=O)c2ccccc12`, the inhibition is reported as -9.52% (inactive).
In the case of `NC(=O)CSC1=Nc2ccccc2C2=NC(CCC(=O)NCc3ccc(F)cc3)C(=O)N12` (stereo not drawn), the inhibition is reported as -6.32% (inactive).
In the case of `CCS(=O)(=O)N1CCCC(C(=O)NCc2ccc(C)cc2)C1` (stereo not drawn), the inhibition is reported as -25.4% (inactive).
In the case of `COC(=O)c1cn(-c2ccccc2)nc1-c1cccnc1`, the inhibition is reported as -35.4% (inactive).
With `CCCc1nc2ccccc2c(=O)n1NC(=O)c1c(O)c2ccccc2[nH]c1=O` the inhibition was -19.6% (inactive).
`COc1ccc(N2C(=O)CN=C2Nc2cccc(C)c2C)cc1OC` was tested, and the inhibition was 93.2% (active).
In the case of `COCCNC(=S)c1ccc(OC)cc1`, the inhibition is reported as 88.3% (active).
`CCN(CC)c1ccc2oc(=O)c(C)nc2c1` was tested, and the inhibition was 68.2% (active).
For `N#Cc1nc(-c2ccc(OCc3ccccc3)cc2)oc1NCCCN1CCOCC1`, the inhibition was -42.2% (inactive).
For `Cc1cccc(NC(=O)C2CCCN2S(=O)(=O)c2ccc(F)cc2)c1C` (stereo not drawn), the inhibition was -5.03% (inactive).
For `CC(C)CNC(=O)C1CCCN(S(=O)(=O)c2ccc(-n3cnnn3)cc2)C1` (stereo not drawn), the inhibition was 55.3% (active).
With `Cn1c(CC(=O)Nc2ccccc2)nnc1SCC(=O)c1ccccc1` the inhibition was 50.1% (active).
For `COc1ccc(OC)c2sc(NC(=O)C3COc4ccccc4O3)nc12` (stereo not drawn), the inhibition was 1.92% (inactive).
In the case of `O=C1c2ccncc2C(=O)N1C1CCCCC1`, the inhibition is reported as -26.2% (inactive).
With `O=C(NCc1ccccn1)c1ccc2nc(-c3ccco3)c(-c3ccco3)nc2c1` the inhibition was 87.7% (active).
For `Cc1ccc(-c2nnc(SC(C)C#N)n2N)cc1` (stereo not drawn), the inhibition was -0.02% (inactive).
In the case of `Cc1cnc(NC(=O)CSc2nnc(-c3ccccc3)n2Cc2ccccc2)s1`, the inhibition is reported as -0.4% (inactive).
In the case of `CC(=O)c1c(N2CCOCC2)nc(=S)n(-c2cc(C)ccc2C)c1C`, the inhibition is reported as -1.2% (inactive).
With `COCCNC(=O)COc1ccc(C)c(C)c1` the inhibition was -5.41% (inactive).
`O=C(CC1Nc2ccccc2NC1=O)Nc1ccccc1` (stereo not drawn) was tested, and the inhibition was -4.38% (inactive).
For `COc1ccc(N2CCN(C(=O)CSc3nnc4ncccn34)CC2)cc1`, the inhibition was 2.76% (inactive).
`O=c1nc2s/c(=C\c3ccco3)c(=O)n2nc1Cc1ccccc1` was tested, and the inhibition was 5.64% (inactive).
With `CCOc1cc(/C=N/O)cc(Br)c1OC` the inhibition was -18.2% (inactive).
In the case of `Cn1c(=O)[nH]c(=O)c2c1nc(N1CCCCCC1)n2CC(=O)c1ccccc1`, the inhibition is reported as 1.85% (inactive).
In the case of `Cc1cc(Br)ccc1NC(=O)C1CCCO1` (stereo not drawn), the inhibition is reported as -14.4% (inactive).
For `COc1ccc(Nc2oc(-c3ccccc3Cl)nc2C#N)cc1`, the inhibition was 54.5% (active).
With `Cc1ccc2c(c1)N(CCCC(=O)NCc1cccnc1)C(=O)CO2` the inhibition was -14.5% (inactive).
In the case of `Cc1cc(C(F)(F)F)nn1-c1nc(-c2ccco2)cc(C(F)(F)F)n1`, the inhibition is reported as 94.4% (active).
In the case of `NC(=O)Cn1c(=O)oc2ccccc21`, the inhibition is reported as 96.3% (active).
`COC(=O)Nc1ccc(S(=O)(=O)N(C)CC(F)(F)C(F)F)cc1` was tested, and the inhibition was -4.49% (inactive).
In the case of `CCc1nnc(NC(=O)CSc2nnc(-c3ccncc3)n2Cc2ccccc2)s1`, the inhibition is reported as -7.97% (inactive).
In the case of `Cn1c(=O)[nH]c(=O)c2c1nc(CN(Cc1ccccc1)Cc1ccccc1)n2CCN1CCOCC1`, the inhibition is reported as -6.59% (inactive).
For `COCCNC(=O)C(c1ccc(C)o1)N(Cc1ccccc1)C(=O)Cn1nnc2ccccc21` (stereo not drawn), the inhibition was 5.47% (inactive).
For `CCOC(=O)CSC1=C(C#N)C(c2sccc2C)CC(=O)N1` (stereo not drawn), the inhibition was -2.34% (inactive).
For `O=c1cc(O)nc(SCc2ccccc2Cl)[nH]1`, the inhibition was -21.4% (inactive).
With `Cc1noc(NS(=O)(=O)c2ccc(N3CC(O)=C(c4ccccc4)C3=N)cc2)c1C` the inhibition was -3.39% (inactive).
With `CCOc1cc(C(=S)N2CCOCC2)ccc1O` the inhibition was 91.2% (active).
For `CCOC(=O)c1nc(N)sc1C(=O)OCC`, the inhibition was -13.4% (inactive).
For `Cc1cc(=O)n2nc(N3CCCC(C(=O)NCCC4=CCCCC4)C3)sc2n1` (stereo not drawn), the inhibition was -4.48% (inactive).
`CCCCc1nc2ccccc2c(=O)n1NC(=O)c1c(O)c2cccc3c2n(c1=O)CC3` was tested, and the inhibition was 4.26% (inactive).
For `CC1CCc2c(sc(NC(=O)c3ccc(Cn4cc(Br)cn4)o3)c2C(N)=O)C1` (stereo not drawn), the inhibition was 88.6% (active).
In the case of `CN1CCC2(CC1)NC(=O)NC2=O`, the inhibition is reported as -0.41% (inactive).
With `Cc1c(C(=O)CN2CCOCC2)[nH]c2ccccc12` the inhibition was -6.56% (inactive).

From PubChem BioAssay AID565 (University of Pittsburgh Molecular Library Screening Center, 2006)
